Hit rate of the full screen: of about 310,000 compounds, about 11,000 (3.5%) were called active. Roughly 8% stayed inconclusive and do not appear here. This is one part of a sample in which actives are shown more often than they occur. The call rests on the fitted dose curve; in most records, active means well fitted inhibition curve with a large enough effect; inconclusive means small, poorly fitted or top-dose-only effect, or effect the other way; inactive means flat fitted curve, though single readings scatter.
On the % scale 0 is the no-effect control and ±100 the full control effect; potency means the concentration at half of the fitted maximal effect.

This experiment is described as follows: VP16 counterscreen qHTS for inhibitors of ROR gamma transcriptional activity.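 Further: Gal4-VP16 expression switched on by copper sulfate through the metallothionein promoter; nearly all actives have a fitted effect of over 50% in size.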 Conditions: Drosophila S2 Gal4-VP16 UAS-luciferase, luminescence, 20 h; series mostly up to 53.6 µM; activity, negative = inhibition: at the top concentration. (A counterscreen serves to expose hits that act by an unwanted route or on another target.)
Take `COCCn1c(SCC(=O)N2CCCCCC2)nc2c(c1=O)SCC2`: the “activity, negative = inhibition” value is 4.31% (inactive).
On the same count and under the same terms, the result for `O=C(c1cn(-c2ccccc2)nc1-c1cccnc1)N1CCCCC1` reads 4.94% (inactive); that for `Cc1ccccc1NC(=O)Nc1ccccc1N1CCCCC1`, 0.145% (inactive); that for `COc1ccc(NC(=O)CCCC(=O)c2ccccc2)cc1`, 5.32% (inactive).
As for `CCCNC(=O)COc1coc(CN2CCN(Cc3ccccc3)CC2)cc1=O`, the “activity, negative = inhibition” value was -4% (inactive).
The same measure, in the same setting: as for `CC1(C)Cc2c(sc(NC(=O)C(=O)N3CCOCC3)c2C#N)CO1`, the figure is -0.0226% (inactive).
In the case of `COc1ccc(CN2CN(C(C)C)CSC2=S)cc1`, the “activity, negative = inhibition” value is 5.57% (inactive).
Same read-out and setting: as for `CN1CCN(S(=O)(=O)c2ccc(NC(=S)NC(=O)C3CC3)cc2)CC1`, the figure is -9.66% (inactive); as for `Cc1ccc(C(=O)N2CC(=O)Nc3ccc(F)cc3C2c2ccc(F)cc2)cc1` (centres undefined), 3.68% (inactive); as for `Cc1cc(-c2ccc(S(=O)(=O)N3CCN(c4cccc(C(F)(F)F)c4)CC3)s2)on1`, -17.3% (inactive).
Regarding `CCn1ccnc1CNC(=O)CC1C(=O)NCCN1CCCc1ccccc1` (centres undefined), the “activity, negative = inhibition” value was -0.0781% (inactive).
On the same count and under the same terms, as for `CCOC(=O)c1c(-c2ccc(C)cc2)csc1/N=C(\C)C1=C(O)c2ccccc2C1=O`, the figure is 3.7% (inactive).
In the case of `Cc1cc(C)c2c(n1)nn1c(-n3ccnc3)cc(C)nc21`, the Potency was 15.8 µM (active).
`CCOC(=O)C1=C(NC(=S)NC(=O)c2ccccc2)c2ccccc2CC1(C)C`: the Potency was 11.2 µM (active).
For the molecule `O=C(Nc1nc(-c2cccnc2)cs1)c1ccccc1F`, the “activity, negative = inhibition” value is 5.72% (inactive).
Still for that read-out and setting: the result for `Cc1ccc(C(=O)CNc2ccc(F)cc2)cc1` reads -10.8% (inactive).
Turning to `Cn1c(=O)oc2cc(S(=O)(=O)NCCC(=O)NCc3ccccc3Cl)ccc21`, the “activity, negative = inhibition” value is -0.339% (inactive).
Same read-out and setting: as for `CN(C)S(=O)(=O)c1ccc(NC(=O)COC(=O)Cn2[nH]c(=O)c3ccccc3c2=O)cc1`, the figure is -2.41% (inactive).
Regarding `CC(C)CCn1c(=O)c2c(nc3n2CCCN3Cc2ccccc2)n(C)c1=O`, the “activity, negative = inhibition” value was -14.9% (inactive).
On the same count and under the same terms, the result for `COCCN(C(=O)CCC(=O)Nc1ccccn1)C(C(=O)NCCC(C)C)c1ccc(OC)cc1` (centres undefined) reads 3.24% (inactive); that for `Cc1nc2ccccc2c(C)c1C(=O)c1ccc(F)cc1`, 10.9% (inactive).
In the case of `CCCC(C)NC(=O)C1CCN(C(=O)C2CC(=O)N(c3ccc(C)cc3)C2)CC1` (centres undefined), the “activity, negative = inhibition” value was 12.6% (inactive).
With `CCN1CC(CN(C)Cc2nc(-c3ccc(Cl)cc3)no2)CC1=O` (centres undefined), the Potency was 10 µM (active).
With `CC1=CC(C)(C)Nc2ccc(OC(=O)C(Cc3ccccc3)N3C(=O)C4CCCCC4C3=O)cc21` (centres undefined), the “activity, negative = inhibition” value was 10.5% (inactive).
Turning to `CC1COc2ccccc2N1C(=O)c1ccc(F)cc1` (centres undefined), the “activity, negative = inhibition” value is 8.51% (inactive).
As for `CN1C(=O)/C(=C/c2ccc(C(=O)NC3CCCC3)cc2)Oc2ccccc21`, the “activity, negative = inhibition” value is 4.63% (inactive).
For `Cc1ccc(CNS(=O)(=O)c2ccc3c(c2)N(C)CCO3)cc1`, the “activity, negative = inhibition” value is -0.865% (inactive).
In the case of `CCOC(=O)c1c(C)[nH]c(=S)c(C#N)c1-c1ccccc1`, the Potency is 17.8 µM (active).
For `CCOC(=O)C1=C(O)CSC1=Nc1cccc(Cl)c1`, the “activity, negative = inhibition” value is 0.63% (inactive).
The same measure, in the same setting: as for `C/C(=N/NC(=O)c1ccncc1)c1ccc2c(c1)OCO2`, the figure is 8.05% (inactive).
The same measure, in the same setting: the result for `C/C(=N\NC(=O)c1ccccc1C)c1ccc(N2CCOCC2)cc1` reads 8.88% (inactive); that for `O=C(O)COc1ccc(/C=N/O)cc1Br`, -6.64% (inactive).
Turning to `Nc1nonc1-n1nnc(C(=O)N/N=C/c2c[nH]c3ccccc23)c1-c1ccccc1`, the “activity, negative = inhibition” value was 2.56% (inactive).
Take `CC1CCCCN1S(=O)(=O)c1ccc(C(=O)Nc2nnc(-c3cccs3)o2)cc1` (centres undefined): the Potency is 0.891 µM (active).
Take `O=C(c1ccco1)N(Cc1nc2ccccc2c(=O)[nH]1)C1CCCC1`: the Potency was 8.91 µM (active).
Turning to `COc1cccc(CN(C)CC(O)COC(c2ccccc2)c2ccccc2C)c1` (centres undefined), the “activity, negative = inhibition” value was -7.19% (inactive).
`O=C1OC2(CCCCC2)CC2=C1C1O[C@](c3ccsc3)(Cc3ccccc31)O2`: the activity, negative = inhibition was -4.71% [at 10 µM] (inactive).
With `O=C(NC(=S)Nc1ccccc1N1CCCCC1)c1ccc(F)cc1`, the Potency was 6.31 µM (active).
For the molecule `COc1cnc(-c2ccccn2)nc1Oc1ccc(C(C)(C)C)cc1`, the Potency was 12.6 µM (active).
On to `Cc1cccc(N2CCN(S(=O)(=O)c3ccc(-c4cc(C)no4)s3)CC2C)c1` (centres undefined), for which the “activity, negative = inhibition” value was 1.53% (inactive).
On the same count and under the same terms, the result for `CCSc1nc2sc3c(c2c(=O)[nH]1)CC(C)(C)OC3` reads 1.94% (inactive).
For `O=C(COc1ccccc1Cl)N1CCCCCCC1`, the “activity, negative = inhibition” value is -6.99% (inactive).
Consider `CC(Oc1ccc(Cl)cc1Cl)C(=O)/C=C/N(C)C` (centres undefined), for which the “activity, negative = inhibition” value is -0.64% (inactive).
On the same count and under the same terms, the result for `COc1cc(N=Cc2c(O)c3ccccc3oc2=O)c(OC)cc1Cl` reads -16% (inactive); that for `Cc1ccc(-c2ccnc3[nH]n(-c4ccccc4)c(=O)c23)cc1`, -8.24% (inactive).
With `COC(=O)c1ccc(CSc2ccc3nnc(-c4ccccc4)n3n2)o1`, the Potency was 20 µM (active).
Regarding `Cc1nc2ccccc2nc1N/N=C/c1ccc(O)cc1O`, the Potency was 15.8 µM (active).
For the molecule `COc1ccc(Nc2ncnc3ccc(OC)cc23)cc1`, the “activity, negative = inhibition” value was -2.23% (inactive).
Regarding `COc1ccc(NC(=O)c2cccc3c2C(=O)N(CC2CCCO2)C3)cc1OC` (centres undefined), the “activity, negative = inhibition” value was 5.55% (inactive).
Regarding `CCN(CC)CC(=O)Nc1sc2c(c1C(=O)c1ccccc1C)CCC2`, the Potency is 17.8 µM (active).
`O=c1c2ccccc2nc2n1C(CSCc1cccc(C(F)(F)F)c1)CS2` (centres undefined): the Potency was 7.94 µM (active).
On the same count and under the same terms, as for `Cc1ccc(SC(CC(=O)c2ccc(C(C)(C)C)cc2)C(=O)O)cc1` (centres undefined), the figure is 5.01 µM (active).
Take `COC(=O)c1c(NC(=O)c2ccc(S(=O)(=O)N3CCOCC3)cc2)sc2c1CCN(C(C)C)C2`: the “activity, negative = inhibition” value is -1.8% (inactive).
Turning to `COc1ccc(NC2CCCN(C(=O)c3ccncc3)C2)cc1` (centres undefined), the “activity, negative = inhibition” value is 1.45% (inactive).
The same measure, in the same setting: as for `OC(CNCCc1ccc(Cl)cc1Cl)COc1ccccc1` (centres undefined), the figure is -1.98% (inactive).
Consider `S=C1NC(c2ccccc2)=NCN1c1ccc(Br)cc1`, for which the Potency was 20 µM (active).
For the molecule `COC(=O)c1ccc(OC(=O)c2cnccn2)cc1`, the “activity, negative = inhibition” value is -0.541% (inactive).
Still for that read-out and setting: as for `OC(COc1ccc(Br)cc1)CN1CCCC1` (centres undefined), the figure is -6.56% (inactive); as for `Cc1cc(NC(=O)c2ccccc2C)no1`, -5.27% (inactive).
For `COc1cc(NC(=O)CN2C(=O)NC(C)(c3ccc(OC(F)F)cc3)C2=O)cc(OC)c1OC` (centres undefined), the “activity, negative = inhibition” value was 0.174% (inactive).
Still for that read-out and setting: as for `CCCC(=O)N(CCc1ccccc1)Cc1nc2ccccc2c(=O)[nH]1`, the figure is -2.29% (inactive); as for `COc1ccc(Cc2nc3ccc(C(=O)NCC4CCOCC4)cc3o2)cc1OC`, 29.3% (inactive).
In the case of `CCOc1ccccc1N1CCN(C(=S)Nc2ccc(S(N)(=O)=O)cc2)CC1`, the “activity, negative = inhibition” value was -15.7% (inactive).
Regarding `C=CCOc1ccc(/C=C2/C(=O)ON=C2C)cc1OCC`, the “activity, negative = inhibition” value was -4.21% (inactive).
